CaV13 FRET inh = Disruptors of the CACNA1D IQ motif to Ca2+-dependent inactivation inhibitor domain association, primary screening, Förster resonance energy transfer in intact living …; HEK cells, CFP/YFP FRET ICDI-IQ, plate reader, 10 min; percent FRET-ratio fall versus neutral wells; inhibition, % at 12.3 µM; 0.098% of 340,000 active;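 active = mean replicate inhibition of at least 30% and at least 1% of replicates passing that level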
Rin1-Abl PPI inh = inhibitors of Rin1-Abl protein binding, primary screen, biochemical, TR-FRET | 0.4% of 360,000 active | Tyrosine-protein kinase ABL1 (Homo sapiens) + Ras and Rab interactor 1 (Homo sapiens), … | inhibition, % at 7.35 µM; in the data active = inhibition above about 5%, passing the limit was not always enough
GC-A act = GC-A stimulated cGMP production enhancers – HEK293 GC-A cells, cGMP TR-FRET, EC30 ANP, primary screen | activation, % at 10 µM | 0.14% of 370,000 active | Atrial natriuretic peptide receptor 1 (Homo sapiens), P16066 | 0% at EC30 ANP, 100% saturating ANP; in the data active = activation above about 40%
GC-B act = human GC-B receptor activators, primary screen, HEK293 GC-B cells, cGMP TR-FRET, EC30 CNP. 0% at EC30 CNP, 100% saturating CNP. activation, % at 10 µM. 0.11% of 370,000 active. AID 1920062, 2024;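 active = activation at 10 µM reaching about 35% in either raw or pattern-adjusted values, limit read from the data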
Each line names hits and unclear results; the compound was inactive in the other large screens. Compounds with a hit are over-represented: about 0.67% of the library has one in this group of screens.

COc1ccc(Cl)cc1C(=O)NCCN(C)C	none
Cn1cccc1/C=N/NC(=O)c1sc2cc(Cl)ccc2c1Cl	CaV13 FRET inh 42.1 (no result: Rin1-Abl PPI inh)
Cc1ccc2nc3c(cc(C(=O)NCc4ccccc4)c(=N)n3CCCn3ccnc3)c(=O)n2c1	CaV13 FRET inh active
O=C(O)c1cc(NN=Nc2ccc(Br)cc2)cc([N+](=O)[O-])c1	GC-A act 43
CC(C)C[C@H]1COc2cccc(F)c2S(=O)(=O)N1Cc1cn(Cc2ccco2)nn1	none (no result: CaV13 FRET inh, Rin1-Abl PPI inh)
C[C@H]1[C@H](NC(=O)c2ccc(Cl)c(C(F)(F)F)c2)CC[C@@]23CCCN2C(=O)CCC[C@@H]13	none (no result: CaV13 FRET inh, Rin1-Abl PPI inh)
NC(=O)c1cccc(-c2coc3c(C(=O)NCc4ccccc4)cccc23)c1	GC-B act 37
C[C@@H]1CN([C@@H](C)CO)C(=O)c2cccc(NC(=O)Nc3cccc4ccccc34)c2O[C@H]1CN(C)S(=O)(=O)c1ccc2c(c1)OCCO2	none (no result: CaV13 FRET inh, Rin1-Abl PPI inh)
Cc1ccc(Nc2c(-c3ccccc3O)nc3cnccn23)cc1	GC-A act 48.5
COC(=O)c1ccc2nc(-c3ccc(OC)c(OC)c3)c(Cc3ccc(C)cc3)n2c1	none
Cc1ccc(Cc2c(-c3ccco3)nc3c(C)cc(Br)cn23)cc1	GC-A act 49, GC-B act 50
CCn1ccc(C(=O)N2CCOCC2)n1	none
Cc1ccc2nc3c(cc(C(N)=S)c(=N)n3CCCOC(C)C)c(=O)n2c1	CaV13 FRET inh 34.0
C[C@@H]1O[C@@H](OC[C@H]2O[C@@H](Oc3cc(O)c4c(=O)cc(-c5ccc(O)c(O)c5)oc4c3)[C@H](O)[C@@H](O)[C@@H]2O)[C@H](O)[C@H](O)[C@H]1O	none (no result: CaV13 FRET inh, GC-A act, GC-B act)
O=C1NC(Cc2ccccc2)c2nc3cc(F)c(F)cc3c(=O)n2-c2cc3ccccc3cc21 (stereo not drawn)	none
COC(=O)c1ccc2nc(-c3ccc(F)cc3)c(Cc3cccc(F)c3)n2c1	GC-B act 39 (no result: Rin1-Abl PPI inh)
COC(=O)c1ccc2nc(-c3ccco3)c(Cc3ccc(C)cc3)n2c1	GC-A act 44, GC-B act 52
CC(C)c1nc(N(C)S(C)(=O)=O)nc(-c2ccc(F)cc2)c1/C=C/[C@H](O)C[C@@H](O)CC(=O)O	none (no result: CaV13 FRET inh, Rin1-Abl PPI inh)
CC1(C)Cc2c(C#N)c(SCc3ccccc3)nc(N3CCOCC3)c2CO1	GC-B act 51.7 (no result: CaV13 FRET inh)
CCCCCN1CCCCC(NC(=O)c2cc(OC)c(OC)c(OC)c2)C1=O (stereo not drawn)	none (no result: CaV13 FRET inh, Rin1-Abl PPI inh)
COc1ccccc1-n1c(SCC(=O)Nc2cccc(S(N)(=O)=O)c2)nc2ccccc2c1=O	none
C=CCN1C(=O)[C@@H](CC(=O)NCCCC)[C@]2(C(=O)OC)CCCCC=C12	none (no result: CaV13 FRET inh, Rin1-Abl PPI inh)
CCCCCn1cnc2c(=S)nc(N)[nH]c21	GC-A act 74.8, GC-B act 80.7
COC(=O)c1cc(-c2ccc(Oc3ccccc3)cc2)c(=O)n2c1CCC2	none (no result: CaV13 FRET inh, Rin1-Abl PPI inh)
CCOc1ccc(OCCC(=O)N2CCN(S(=O)(=O)c3ccc(OCC)cc3)CC2)cc1	none
COCC(=O)N(Cc1ccccc1)c1ccccc1C(=O)Nc1cc(OC)ccc1OC	none (no result: CaV13 FRET inh, Rin1-Abl PPI inh)
O=C(Cn1ncc2c1-c1ccccc1OC2)Nc1ccc(S(=O)(=O)N2CCCCC2)cc1	Rin1-Abl PPI inh 12.4
Cc1nc2c(N=Nc3ccccc3F)c(N)nn2c(N)c1C#N	GC-A act 42.7
C[C@H](O)Cc1cn(-c2cc3cc(C#Cc4ccsc4)ccc3oc2=O)nn1	GC-A act 46.8
COCCn1c(SCc2ccc(C(=O)OC)o2)nnc1-c1c[nH]c2ccccc12	Rin1-Abl PPI inh 11
O=C(O)C1Nc2c(Cl)cc(Cl)cc2C2C=CCC12 (stereo not drawn)	none (no result: CaV13 FRET inh, GC-A act, GC-B act)
Cc1ccc(-n2nc3c(=S)[nH]nc(C)c3c2C)cc1	GC-A act 40.9
COc1ccc(OC)c(-n2c(SCC(=O)Nc3cccc(S(N)(=O)=O)c3)nc3ccccc3c2=O)c1	GC-B act 37.0
COc1ccccc1NS(=O)(=O)c1cc(NC(=O)CCNC(C)=O)ccc1C	CaV13 FRET inh 151.3
COc1ccc(C2Nc3ccccc3C(=O)N2Cc2ccccc2)cc1COc1ccc(NC(C)=O)cc1 (stereo not drawn)	none (no result: CaV13 FRET inh, Rin1-Abl PPI inh)
CCn1cnc2c1c(=O)n(CC(=O)NCc1ccccc1)c(=O)n2Cc1ccccc1	none
CCCn1c(-c2cccs2)nc2nc3ccccc3nc21	none (no result: CaV13 FRET inh)
CN(C)C=Nc1ncc2c3ccccc3n(Cc3ccccc3)c2c1C#N	GC-A act 45.7, GC-B act 35.4

Screens as filed in PubChem.
